According to ChEMBL document CHEMBL1157539, “Thousands of chemical starting points for antimalarial lead identification” (Nature, 2010):

Tests used:
Assay type in all cases: functional
Plasmodium falciparum [1] = assay: GSK_TCMDC: Inhibition of Plasmodium falciparum 3D7 in whole red blood cells, using parasite LDH activity as an index of growth. Test compounds present at 2uM
Plasmodium falciparum [2] = assay: GSK_TCMDC: Inhibition of Plasmodium falciparum Dd2 in whole red blood cells, using parasite LDH activity as an index of growth. Test compounds present at 2uM
HepG2 = assay: GSK_TCMDC: Percent inhibition of human HepG2 cell line. Test compounds present at 10uM.

| Compound | Inhibition (Plasmodium falciparum [1]) | Inhibition (Plasmodium falciparum [2]) | Inhibition (HepG2) |
| --- | --- | --- | --- |
| CCCc1cc(OC)c(CC2c3cccc(O)c3CCN2C)cc1OC.Cl (stereo not drawn) | 100% | 99% | 3% |
| O=C1CN(C(=O)CCC2CCCC2)C(c2ccc(F)cc2)c2cc(F)ccc2N1 (stereo not drawn) | 100% | 75% | 12% |
| CNC(=O)c1cnc(Nc2ccc(OCC(O)CN(C)C)cc2)nc1Nc1cccc(OC)c1.O=C(O)C(F)(F)F (stereo not drawn) | 100% | 97% | 31% |
| CCc1ccc(-n2c(=O)c3cccnc3n2CC(=O)NC2CCCC2)cc1 | 98% | 27% | 0% |
| COc1ccc(CNC2CCN(C)CC2)cc1-c1ccc(S(=O)(=O)NCCc2ccccn2)s1.O=C(O)C(F)(F)F | 100% | 12% | 6% |
| O=C(O)C(F)(F)F.O=C1CCCN1CCCNCc1cccc(-c2ccc(-c3nc4cc(C(F)(F)F)ccc4[nH]3)cc2)c1 | 100% | 96% | 15% |
| Cc1c(F)cc(C(=O)NC2CC2)cc1-c1ccc2c(cnn2S(=O)(=O)c2ccc(C#N)cc2)c1 | 97% | 92% | 17% |
| Cl.N=C(N)c1cc(Cl)cc(NC(=O)Nc2cc(Cl)cc(C(=N)N)c2)c1 | 92% | 92% | 4% |
| Nc1ccc(-c2ccc3ccnc(N)c3c2)cc1 | 100% | 68% | 38% |
| FC(F)(F)c1ccc2[nH]ccc(=NN=Cc3ccccc3)c2c1 | 92% | 2% | 7% |
| Cn1c2c(c3ccccc31)CN(CCC1(c3ccc(Cl)c(Cl)c3)CN(C(=O)Cc3ccccc3)CCO1)CC2 (stereo not drawn) | 95% | 91% | 22% |
| Cc1[nH]c(C)c(-c2ccc(-c3ccccc3Cl)nc2)c(=O)c1Cl | 98% | 97% | 0% |
| Cc1cc(Nc2ccc(C)c(Cl)c2)n2ncnc2n1 | 98% | 91% | 6% |
| O=C(Nc1ccc(CN2CCOCC2)cc1)c1ccc(-c2ccc(Cl)cc2)o1 | 98% | 11% | 22% |
| CC(C)(C)c1ccc(NC(=O)N[C@@H]2CCN(c3ccnc4ccccc34)C2)cc1.Cl | 100% | 96% | 23% |
| Cc1nnsc1C(=O)Nc1ccc(-c2cccc(-c3nc4cc(C(F)(F)F)ccc4[nH]3)c2)cc1 | 97% | 36% | 69% |
| O=C1Nc2cccc3c2C1(CCCCN1CCC(c2c(-c4ccccc4)[nH]c4ccccc24)CC1)CCC3 (stereo not drawn) | 84% | 33% | 18% |
| CCOc1cc2c(cc1OCC)C(c1ccc(O)c(Cl)c1)NCC2.Cl (stereo not drawn) | 98% | 98% | 6% |
| CCCCCN(C(=O)Nc1cc(C(F)(F)F)cc(C(F)(F)F)c1)C(C)c1nc2ccccc2c(=O)n1CC (stereo not drawn) | 100% | 100% | 0% |
| CCN(CC)CCCCCNc1c2ccc(Cl)cc2nc2ccc(OC)cc12.Cl | 99% | 99% | 96% |
| COc1ccc(-c2cncc3ccc(C(=O)NCCCn4ccnc4)nc23)cc1 | 95% | 99% | 28% |

| Compound | Inhibition (Plasmodium falciparum [1]) | Inhibition (Plasmodium falciparum [2]) | Inhibition (HepG2) |
| --- | --- | --- | --- |
| CN(C)C1CCN(CC#Cc2cc3ncnc(Nc4ccc(OCc5cccc(F)c5)c(Cl)c4)c3s2)CC1 | 85% | 5% | 34% |
| CN1CCC(N(Cc2ccc(-c3ccc(C(F)(F)F)cc3)cc2)C(=O)Cn2c(SCc3cccc(F)c3F)cc(=O)c3c2CCC3)CC1.O=C(O)C(O)C(O)C(=O)O | 89% | 83% | 50% |
| Br.CCc1c(CCNCCCCCCNCCc2ccc([N+](=O)[O-])cc2)ccc(O)c1O | 94% | 23% | 5% |
| CC(C)N1CCC(N(Cc2ccc(-c3ccc(C(F)(F)F)cc3)cc2)C(=O)CCCn2c(CCc3cccc(F)c3F)nc(=O)c3ccccc32)CC1.O=C(O)C(O)C(O)C(=O)O | 89% | 60% | 45% |
| Cc1cc2[nH]c(-c3ccc(C(=O)NCCCN4CCN(c5cccc(Cl)c5)CC4)cc3)nc2cc1Cl | 98% | 73% | 1% |
| CC(C)CCNC(=N)Nc1ccc(OCCCOc2ccc(NC(=N)NCCC(C)C)cc2)cc1 | 100% | 95% | 0% |
| NC1CCN(Cc2ccc(-c3ccc(-c4nc5ccccc5[nH]4)s3)cc2)C1.O=C(O)C(F)(F)F (stereo not drawn) | 100% | 99% | 32% |
| COc1cc2c(cc1OC)CN(c1cc(N)c3cc(OC)c(OC)cc3n1)CC2.CS(=O)(=O)O | 100% | 99% | 23% |
| COc1cc2nccc(Nc3cccc(Oc4ccccc4)c3)c2cc1OC.Cl | 100% | 95% | 25% |
| COc1cc(C)ccc1S(=O)(=O)N1CCCCC(c2ccc(C(F)(F)F)cc2)=N1 | 92% | 89% | 16% |
| CCc1cccc(-n2c(=O)c3cccnc3n2CC(=O)NC2CCCC2)c1 | 94% | 13% | 2% |
| Cc1cc(C(=O)Nc2ccc3c(c2)CCN3C2CCN(Cc3ccc4nsnc4c3)C2)no1 (stereo not drawn) | 90% | 94% | 0% |
| CN(C)CCNC(=O)c1ccc(-c2cnc3ccc(NCc4ccc(Cl)c(Cl)c4)nn23)cc1 | 98% | 98% | 60% |
| Cl.c1ccc2c(c1)ncn2-c1ccnc(Nc2ccncc2)n1 | 89% | 80% | 0% |
| CCCCC(N)COc1cccc2c(-c3ccncc3)c(-c3cccc(NC(=O)Nc4ccccc4)c3)nn12 (stereo not drawn) | 100% | 82% | 13% |
| FC(F)(F)CNc1nc(Nc2ccc3ncccc3c2)nc2[nH]ccc12.O=C(O)C(F)(F)F | 87% | 83% | 37% |
| CC(C)CNCc1ccc(-c2cccc(CN(CCN(C)C)C(=O)NCCc3ccccc3)c2)cc1.O=C(O)C(F)(F)F | 91% | 37% | 33% |
| O=C(O)C(F)(F)F.OCC1CCN(Cc2ccc(-c3ccc(-c4nc5cc(F)ccc5[nH]4)cc3)cc2)CC1 | 100% | 95% | 17% |
| Cc1sc(CNCCCNc2cc(=O)c3ccccc3[nH]2)c(I)c1C.Cl | 94% | 48% | 0% |
| CCCC(C(=O)OCCN(CC)CC)(c1ccc(Cl)cc1)c1ccc(Cl)cc1.Cl | 91% | 87% | 7% |
| CC(=O)Oc1c(C2C=CCCC2)c(OC(C)=O)c2ccccc2c1OC(C)=O (stereo not drawn) | 95% | 79% | 10% |

| Compound | Inhibition (Plasmodium falciparum [1]) | Inhibition (Plasmodium falciparum [2]) | Inhibition (HepG2) |
| --- | --- | --- | --- |
| CCCCCCCN1CC[C@@H](CCCc2ccnc3ccc(OCCN4CCNCC4)cc23)[C@@H](CC)C1.Cl | 100% | 98% | 82% |
| O=C(Nc1ccccc1)N(Cc1ccc(-c2ccc(CNC3CCCC3)cc2)cc1)C1CCN(Cc2ccccc2)CC1.O=C(O)C(F)(F)F | 100% | 61% | 34% |
| CC(C)(C)CNCC(C)(C)c1nc(-c2ccc(Cl)c(O)c2)c(-c2ccncc2)[nH]1.Cl | 100% | 98% | 42% |
| Cc1ccc(/C=C/C(=O)NC2CCC(N3CCC(c4ccccc4C)CC3)CC2)cc1F (stereo not drawn) | 96% | 18% | 51% |
| CC(C)(C)OC(=O)n1cc(C2CCN(CCCC34CCCc5cccc(c53)NC4=O)CC2)c2ccncc21 (stereo not drawn) | 92% | 0% | 20% |
| Cc1ccc(NC(=O)Nc2cccc(Cl)c2)cc1-c1ccc(C(=O)Nc2ccncc2)cc1 | 97% | 49% | 67% |
| CCc1ccc(S(=O)(=O)Nc2cccc(CCN3CCC(N4CCCCC4)CC3)c2)cc1 | 100% | 20% | 21% |
| CCN1CCN(c2cc(C)c3cc(NC(=O)c4ccc(OC)c(OC)c4)ccc3n2)CC1 | 90% | 23% | 28% |
| CC1CN(c2cnn(C/C=C/c3ccc(NC(=O)c4ccc([N+](=O)[O-])cc4)cc3)c(=O)c2Cl)CC(C)N1.O=C(O)C(F)(F)F (stereo not drawn) | 96% | 38% | 22% |
| CNC(=O)c1cnc(Nc2ccc(N3CCN(C)CC3)c(C)c2)nc1NC.Cl | 97% | 38% | 19% |
| Cc1cc(N[C@@H](CC(C)C)C(=O)NCCc2ccccc2)nc(NCCc2cccs2)n1.O=C(O)C(F)(F)F | 89% | 16% | 0% |
| COc1ccc(Nc2nccc(N3CCC(NC(=O)Nc4cc(C)ccc4C)C3)n2)cc1 (stereo not drawn) | 91% | 37% | 10% |
| COc1cccc(-c2cc(C(=O)NC3CCC(N4CCC(c5ccccc5C)CC4)CC3)[nH]n2)c1 (stereo not drawn) | 99% | 58% | 60% |
| CC1(CCCCN2CCC(Cc3ccccc3)CC2)C(=O)Nc2ccccc21.Cl (stereo not drawn) | 100% | 28% | 66% |
| CCCc1ccc(S(=O)(=O)NC2CCN(c3ccnc(Nc4ccc(OC)cc4)n3)C2)cc1 (stereo not drawn) | 89% | 45% | 42% |
| O=C(Nc1cccc(-c2cccc(-c3nc4cc(F)ccc4[nH]3)c2)c1)Nc1ccc(F)c(F)c1F | 100% | 100% | 83% |
| CC(C)c1cccc(C(NC(=O)[C@H]2Cc3ccccc3CN2C(=O)c2cccc(N3CCOCC3)c2)C2CCCC2)c1 (stereo partly drawn) | 94% | 96% | 3% |
| COc1cc(F)c2ncc(Cl)c([C@@H](O)CN3CCC(NCc4ccc5c(n4)NC(=O)CO5)CC3)c2c1.Cl | 100% | 100% | 12% |
| CC(C)C1c2ccc(O)cc2CC2C(=O)N(C3CCCCC3)C(=O)N21 (stereo not drawn) | 95% | 88% | 2% |
